Bioassay records: PubChem, NMMLSC
Rows were chosen to be rich in hits. Some 1.2% of all compounds tested hit in one or more screens of this group.
AGP1 TOR yeast: yeast TOR pathway AGP1-GFP modulation; S. cerevisiae AGP1-GFP multiplex flow cytometry, 3 h; GFP as percent of DMSO wells; 320,000 tested, 0.02% active; AID 2066; GFP response vs DMSO, % at 10 µM;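 active means GFP response relative to DMSO above a set limit, near screen average plus 3 SD, cut at about 150% in these data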;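 further: median GFP channel fluorescence of the gated AGP1 strain per well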
MEP2-GFP yeast: alters MEP2-GFP fluorescence in TOR pathway yeast screen; GFP response vs DMSO, % at 10 µM; 330,000 tested, 0.51% active; S. cerevisiae MEP2-GFP strain, flow cytometry GFP, 3 h; 100% = DMSO control level;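 active means GFP response versus DMSO above a set limit, roughly screen mean plus 3 SD, cut at about 180% in these data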;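 further: median GFP fluorescence of the barcode-gated MEP2-GFP cells per well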
RPL19A-GFP yeast: modulators of TOR pathway RPL19A-GFP in S. cerevisiae; percent response vs DMSO, % at 10 µM; 330,000 tested, 0.3% active; S. cerevisiae RPL19A-GFP strain, flow cytometry, 3 h; active compounds read low;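 active means percent response vs DMSO below 50%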;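 further: median channel GFP fluorescence of the barcoded RPL19A-GFP strain; ratio of sample median GFP to plate DMSO average so 100% = DMSO; lower means less RPL19A-GFP as with rapamycin TOR inhibition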
LAP4 TOR yeast: yeast TOR pathway LAP4-GFP modulation; S. cerevisiae LAP4-GFP multiplex, flow cytometry GFP, 3 h; median GFP as percent of DMSO wells; 320,000 tested, 0.34% active; GFP response vs DMSO, % at 10 µM;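 active means GFP response vs DMSO above a set limit, about the screen mean plus 3 SD, cut at about 150% in these data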
DSG3 Ab inh: blocks pemphigus antibody binding to human desmoglein-3. AID 588358. 310,000 tested, 0.48% active. DSG3-coupled beads, scFv-anti-DSG3-GFP binding, flow cytometry; active compounds read low. P32926. binding (percent of control), % at 10 µM;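 active means binding more than 3 SD below its plate's average and above zero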;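 further: hits lower antibody fragment binding to DSG3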
CIT2 TOR yeast: modulators of TOR pathway CIT2-GFP in S. cerevisiae; S. cerevisiae CIT2-GFP strain, flow cytometry, 3 h; 100 means same as DMSO wells; GFP response vs DMSO, % at 10 µM; 320,000 tested, 0.065% active; AID 2029;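 active means GFP response relative to DMSO above a set limit, near the screen mean plus 3 SD, cut at about 150% in these data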;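 further: ratio of well median GFP fluorescence to mean of DMSO wells on the plate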
LAP4-GFP pick2: reconfirmed LAP4-GFP TOR pathway modulator in yeast. shares compounds with LAP4 TOR yeast. S. cerevisiae LAP4-GFP strain, flow cytometry GFP, 3 h. 590 tested, 20% active. GFP response vs DMSO, % at 10 µM;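 active means GFP signal as percent of the solvent control above about 150%, meaning raised reporter expression, limit read from the data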;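 further: ratio of well median GFP fluorescence to plate DMSO mean so 100% = DMSO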
MEP2-GFP pick2: reconfirmed MEP2-GFP TOR pathway modulator in yeast. S. cerevisiae MEP2-GFP strain, flow cytometry GFP, 3 h. AID 2622. 590 tested, 10% active. GFP response vs DMSO, % at 10 µM. shares compounds with LAP4 TOR yeast;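 active means GFP signal above 150% of the solvent control wells, that is a rise of more than half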;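 further: median channel GFP fluorescence of all gated yeast cells per well; ratio of median GFP to plate DMSO average so 100% = DMSO level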
RPL19A-GFP pick2: second confirmation of modulators of TOR reporter RPL19A-GFP in yeast; shares compounds with LAP4 TOR yeast; S. cerevisiae RPL19A-GFP strain, flow cytometry GFP, 3 h; active compounds read low; 100% means same as DMSO wells; GFP response vs DMSO, % at 10 µM; 590 tested, 3% active;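 active means under 65% GFP response relative to DMSO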;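 further: median GFP channel fluorescence per well over the all cells gate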
CIT2-GFP pick2: reconfirmed modulator of CIT2-GFP TOR reporter in yeast; shares compounds with LAP4 TOR yeast; GFP response vs DMSO, % at 10 µM; AID 2624; S. cerevisiae CIT2-GFP strain, flow cytometry GFP, 3 h; DMSO control wells read 100%; 590 tested, 8% active;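 active means GFP response vs DMSO above about 150%, limit read from the data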;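 further: median green fluorescence per well over all gated yeast cells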
AGP1 GFP CP2: reconfirmed modulator of AGP1-GFP TOR reporter in yeast; shares compounds with LAP4 TOR yeast; S. cerevisiae AGP1-GFP strain, flow cytometry GFP, 3 h; percent response vs DMSO, % at 10 µM; 590 tested, under 10 active;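 active means over 150 percent of DMSO response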;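 further: median GFP channel fluorescence over all cells without mother daughter split; sample median GFP divided by mean DMSO control so 100% equals DMSO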
s288c autofluor: compound is autofluorescent in yeast s288c cells. 610 tested, under 10 active. S. cerevisiae s288c, 520 nm autofluorescence, flow cytometry, 3 h; active compounds read high; zero means same as solvent-only cells. fluorescence change (kMESF span) at 33 µM. shares compounds with LAP4 TOR yeast. AID 2757;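 active means fluorescence span over the dose series, or activity score, above about 33, limit read from the data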
s288c autofl DR: TOR screen hit shows autofluorescence in yeast s288c. shares compounds with LAP4 TOR yeast. S. cerevisiae s288c parental, compound autofluorescence, flow cytometry, 3 h. fluorescence change (span) at 33 µM. 110 tested, under 10 active;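 active means fluorescence change span, or the activity score built from it, above 25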
TORC1 bypass gr: stops wildtype yeast growth while TORC1 bypass cells still grow. AID 504456. shares compounds with LAP4 TOR yeast. growth rating (0-3) at 30 µM. 120 tested, under 10 active. S. cerevisiae BY4741 spot growth rating, 48-72 h; active compounds read low;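 active means growth rating at most 1 for wild type yeast while the TORC1 bypass strain still grows fully, rated 3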
* hit, by the source's call; x = no result given.

SMILES	AGP1 TOR yeast	MEP2-GFP yeast	RPL19A-GFP yeast	LAP4 TOR yeast	DSG3 Ab inh	CIT2 TOR yeast	LAP4-GFP pick2	MEP2-GFP pick2	RPL19A-GFP pick2	CIT2-GFP pick2	AGP1 GFP CP2	s288c autofluor	others
O=C(O)c1ccc2c(c1)C(=O)/C(=C/c1ccccc1)C2=O	85.9	92.5	93.6	82.6	100.7	86.1	88.2	94.3	99.3	107.1	97.8	0
Cn1nc(CC(=O)Nc2ncc(Br)s2)c2ccccc2c1=O	26.0	158.3	63.5	91.7	x	99.0	96.2	103.2	100.0	106.3	98.9	x
O=[N+]([O-])c1cc(Cl)cc(/C=N\Nc2ccccn2)c1O	45.8	121.7	52.2	146.5	101.4	74.4	179.4*	192.1*	82.2	165.5*	84.4	2.7
CCOC(=O)[C@H]1[C@H]2COc3ccc(Cl)cc3[C@@H]2N2C(=O)CN(Cc3ccco3)C(=O)[C@@]12C	93.2	87.0	89.8	91.8	x	94.1	x	x	x	x	x	x
Cc1ccc(S(=O)(=O)N2CCCC2C(=O)NCc2ccncc2)cc1 (configuration not stated)	109.9	112.0	97.7	100.0	91.8	160.7*	101.9	113.1	100.4	107.4	100.1	0
N#Cc1c2ccc([N+](=O)[O-])cc2[n+]([O-])n1-c1ccccc1	53.4	94.9	93.4	165.1*	100.3	94.1	179.4*	136.2	119.2	111.2	89.0	0.71
CCOC(=O)c1cc(-c2ccc(/C=C3/C(=O)NC(=O)C(C#N)=C3C)o2)ccc1Cl	64.3	108.4	67.3	151.1*	104.3	86.6	x	x	x	x	x	1.21
NCCCn1c(C(=O)c2ccc(Cl)cc2)c2ccc([N+](=O)[O-])cc2[n+]1[O-]	96.3	111.7	105.2	113.2	99.6	99.8	x	x	x	x	x	x
COc1ccc(N=Cc2nc(-c3ccccc3)oc2OC(=O)c2ccccc2)cc1	88.5	99.3	106.2	73.5	89.5	100.4	x	x	x	x	x	-0.31
CCc1ccc(OCC(=O)NNC(=S)NC(=O)C2CC2)c(Br)c1	93.5	116.2	106.0	166.2*	x	88.3	x	x	x	x	x	0.71	s288c autofl DR=0.73;TORC1 bypass gr=3
Nc1nc(SCC(=O)N2CCCc3ccccc32)n[nH]1	96.6	98.0	98.4	96.2	98.6	101.8	x	x	x	x	x	x
O=C1C(Cl)=C(N2CCCCCC2)C(=O)N1c1ccccc1Cl	94.5	103.8	104.2	91.2	94.6	95.5	x	x	x	x	x	x
CCOC(=O)CCS(=O)(=O)c1nc(-c2ccccc2)cc(C(F)(F)F)n1	130.2	144.7	90.4	185.2*	106.1	98.9	x	x	x	x	x	0.4	s288c autofl DR=0.24;TORC1 bypass gr=3
O=C1ON=C(c2ccccc2)/C1=C/c1ccco1	79.8	97.7	91.2	169.0*	116.5	72.8	x	x	x	x	x	1.92	s288c autofl DR=0.73;TORC1 bypass gr=3
CCOc1cc(/C=C\[N+](=O)[O-])ccc1OCC(=O)N1CCOCC1	113.0	111.8	97.8	121.0	104.1	132.2	x	x	x	x	x	x
COCCNC(=O)Nc1ccc2c(c1)N(C)C(=O)c1ccccc1S2	98.1	107.0	94.7	101.1	103.4	102.2	x	x	x	x	x	x
CCOCCCNC(=O)C1CCCN(S(=O)(=O)c2cccc3nsnc23)C1 (configuration not stated)	99.7	86.2	72.3	234.3*	101.0	68.2	97.1	104.8	100.0	100.7	100.8	x
CCOc1ccc(N/N=C(/C#N)C(N)=O)cc1	118.8	228.1*	78.4	209.6*	88.1	105.7	x	x	x	x	x	6.95
CC(C)CN1CCN(Cc2cnc(-c3ccc(Cl)cc3)nc2)CC1CCO (configuration not stated)	80.9	152.3	62.0	96.5	89.9	86.5	102.9	111.5	100.4	98.4	102.5	x
COC(=O)CCC(=O)OC1(C)C(=O)C2=CN(C(CO)CO)C(c3ccc(OC)cc3)=CC2=C(Br)C1=O (configuration not stated)	102.2	102.5	99.9	98.0	x	88.2	x	x	x	x	x	x
CC(=O)Oc1oc(-c2ccccc2)nc1C=Nc1ccccc1	88.9	93.8	103.9	139.6	247.0	96.6	x	x	x	x	x	-0.1
Cc1ccc(CN2C(=O)[C@@H]3Cc4c([nH]c5ccccc45)C(C)(C)N3C2=O)cc1	85.2	93.0	99.6	137.2	100.2	90.3	x	x	x	x	x	x
O=C1CC(c2ccccc2)CN1C(=O)c1cncc(Br)c1 (configuration not stated)	98.5	100.5	106.5	92.3	114.1	98.8	x	x	x	x	x	x
Cc1cccn2c(=O)c3cc(C#N)c(=N)n(CCCN4CCOCC4)c3nc12	73.8	115.0	62.5	78.2	111.2	78.1	99.2	103.1	99.1	97.3	98.5	x
O=C(Nc1cccc([N+](=O)[O-])c1)c1ccccc1	98.3	97.8	98.0	106.5	73.3	95.3	x	x	x	x	x	x
Cc1ccc(C)c(N2CCN(C(=O)CCS(=O)(=O)c3cccc4nonc34)CC2)c1	98.6	102.9	100.9	105.0	103.7	96.1	x	x	x	x	x	x
CCCCn1c(N)c(N(CC(C)C)C(=O)c2c(CC)noc2C)c(=O)[nH]c1=O	106.2	99.9	100.7	106.4	102.9	103.8	x	x	x	x	x	x
O=C(Cc1ccccc1)Nc1ccc(NC(=O)c2cccs2)c(Cl)c1	106.6	109.5	113.8	101.3	95.5	110.7	x	x	x	x	x	x
Cc1oc2c(c1C(=O)O)C(=O)c1ccccc1C2=O	97.2	88.3	110.7	156.3*	104.5	73.9	133.3	132.8	109.8	116.8	118.8	x
C/C(=N\NC(=S)NC1CCCCC1)c1ccc(O)cc1	111.3	102.7	97.7	110.9	118.7	104.8	x	x	x	x	x	x
